Potency data for three molecules are collected here from PubChem BioAssay AID2061322 (National Center for Advancing Translational Sciences (NCATS), 2025).

Results filed as inconclusive are left out. The source made the active and inactive calls. Calls come from the whole dose curve; as a rule, active = well fitted inhibition curve with a large enough effect; inconclusive = small, poorly fitted or top-dose-only effect; inactive = flat fitted curve, though single readings scatter.

A short description of this assay: Identification of antibody-drug conjugate (ADC) payloads which are substrates of ATP-binding cassette drug efflux transporters: ABCG2-HEK293-R5 cell line with Ko143. The following applies: ABCG2-HEK293-R5 with Ko143, CellTiter-Glo viability, 48 h. The source says:
Antibody-drug conjugates (ADCs) feature an antibody recognizing a specific protein joined to a potent toxic payload. Numerous antibody-drug conjugates have received FDA approval; however, clinical resistance arises. Resistance mechanisms include decreased expression or mutation of the antibody target, impaired payload release, or increased expression of ATP-binding cassette (ABC) efflux transporters associated with multidrug resistance. We therefore sought to characterize the interaction of ABC multidrug transporters with ADC payloads. We performed a high-throughput screen with 27 common ADC payloads using cells lines expressing ABC transporters P-glycoprotein (P-gp, encoded by ABCB1) or ABCG2 (encoded by ABCG2). Confirmatory assays were also performed using cells transfected to express P-gp, ABCG2, or MRP1 (encoded by ABCC1). Several commonly used ADC payloads were substrates of P-gp, including calicheamicin gamma1, monomethyl auristatin E, DM1, and DM4. All the pyrrolobenzodiazepines tested - SJG136, SGD-1882, SG2057, and SG3199 - were substrates of P-gp, ABCG2, and MRP1. […] These findings highlight the risk of transporter-mediated resistance with certain ADC payloads and underscore the importance of selecting payloads that evade ABC transporter recognition in future ADC development.
HEK-293 cells were transfected with empty vector (pcDNA) or vector containing the human ABCB1 (MDR-19), ABCG2 (R-5), or ABCC1 gene (MRP1) and were maintained in EMEM with 2 mg/mL G418 added to maintain transporter expression. The HeLa derivative KB-3-1 and the P-gp overexpressing KB-8-5-11 subline were maintained in DMEM; KB-8-5-11 additionally received 100 ng/mL colchicine. H460 parental cells were obtained from the Division of Cancer Treatment and Diagnosis Tumor Repository, National Cancer Institute at Frederick, MD and were cultured in RPMI. The ABCG2 expressing subline H460 MX20 was generated by selecting H460 cells in 20 nM mitoxantrone. Media in all cases was supplemented with 10% FBS and 1% penicillin-streptomycin. […]
In general terms: In ATP-based viability assays light output follows the ATP content of the culture.
With `COc1cc2cc(C(=O)N3C[C@@H](CCl)c4c3cc(O)c3ccccc43)[nH]c2c(OC)c1OC`, the Potency is 15 nM (active).
Next, `CC[C@H](C)[C@@H]([C@@H](CC(=O)N1CCC[C@H]1[C@H](OC)[C@@H](C)C(=O)N[C@H](C)[C@@H](O)c1ccccc1)OC)N(C)C(=O)[C@@H](NC(=O)[C@H](C(C)C)N(C)C)C(C)C`: 16.9 nM (active); `COc1cc2cc(c1Cl)N(C)C(=O)C[C@H](OC(=O)[C@H](C)N(C)C(=O)CCC(C)(C)S)[C@]1(C)OC1[C@H](C)C1C[C@@](O)(NC(=O)O1)[C@H](OC)/C=C/C=C(\C)C2` (stereo partly drawn): 1.7 nM (active).
